Screening data: PubChem, National Center for Advancing Translational Sciences (NCATS)
This is a sample that favours compounds with a hit; in the whole collection about 15% have one here.
Gal4-VP16 FLuc: counter-screen for ROR gamma inhibitors: Gal4-VP16 reporter; Drosophila S2 Gal4-VP16 UAS-luciferase, luminescence, 20 h; Potency, µM (titrated, usually from 53.6 µM), without a hit: at the top dose activity, negative = inhibition, most hits filed as inhibitors; 3.5% of 310,000 active; AID 2546;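 further: Gal4-VP16 expression switched on by copper sulfate through the metallothionein promoter; nearly all actives have a fitted effect of over 50% in size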
TDP1 cell CPT: DT40-hTDP1 cell growth loss with CPT | Potency, µM (series often up to 46.2 µM), without a hit: at the top dose activity change, negative = growth inhibition, usual class: inhibitors | 12% of 420,000 active | chicken DT40 Tdp1-/-;hTDP1 cells + 20 nM CPT, ATP luminescence, 48 h; further: nearly all actives have a fitted effect of over 55% in size
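Cell growth measured by CellTiter-Glo luminescence after a minimum 48 h, 37 C compound exposure with 20 nM CPT in Tdp1-knockout DT40 cells stably expressing hTDP1, seeded 400/well; qHTS titration format.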
ELG1 DNA repair: blocks ELG1-dependent DNA repair in HEK293T cells | Potency, µM (top dose mostly 46.1 µM), for inactives: top-dose activity change, negative = inhibition, usual class: inhibitors | HEK293T ELG1-luciferase reporter, luminescence, 16 h; DNA damage induced by 5-fluorouridine | 2.3% of 330,000 active | AID 504467; further: nearly all actives have a fitted effect of over 55% in size
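Cells (2,000 per well) received 5-fluorouridine plus test compound or DMSO and were incubated 16 hr at 37 °C, 5% CO2. Luciferase activity was read by luminescence 30 min after ONE-Glo addition; signal suppression marked inhibition of damage-induced ELG1 function.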
RORg inh: inhibitors of mouse ROR gamma transcriptional activity. AID 2551. 5.4% of 310,000 active. P51450. Drosophila S2 Gal4-RORgamma UAS-luciferase reporter, 20 h. Potency, µM (highest dose often 53.6 µM), inactives show top-dose activity change, negative = inhibition, actives largely listed as inhibitors; further: nearly all actives have a fitted effect of over 60% in size
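A Gal4/UAS one-hybrid system in insect cells: metallothionein-promoter Gal4–ROR gamma fusion plus Photinus luciferase reporter. Copper sulfate 700 uM final, 20 hr ambient incubation, luminescent detection after 10 min with reagent.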
TDP1 cell noCPT: qHTS for Inhibitors of human tyrosyl-DNA phosphodiesterase 1 (TDP1): qHTS in cells in absence of CPT | DT40 Tdp1-/- hTDP1 cells, no CPT, ATP luminescence, 48 h | Potency, µM (series often up to 46.2 µM), for the others: at the top dose activity change, negative = growth inhibition, hits mostly inhibitors | 15% of 420,000 active; further: nearly all actives have a fitted effect of over 55% in size
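No-CPT arm: Tdp1-/-;hTDP1 DT40 cells (400/well) plus compounds, incubated ≥48 hr at 37 °C. Readout CellTiter-Glo luminescence.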
12-LOX inh: inhibitors of human 12S-lipoxygenase ALOX12; Potency, µM (doses to about 108 µM), for inactives: top-dose activity change, negative = inhibition, usual class: inhibitors; 1.1% of 580,000 active; purified 12hLO, xylenol orange hydroperoxide absorbance; P18054
Target sequence (P18054 whole entry, looked up): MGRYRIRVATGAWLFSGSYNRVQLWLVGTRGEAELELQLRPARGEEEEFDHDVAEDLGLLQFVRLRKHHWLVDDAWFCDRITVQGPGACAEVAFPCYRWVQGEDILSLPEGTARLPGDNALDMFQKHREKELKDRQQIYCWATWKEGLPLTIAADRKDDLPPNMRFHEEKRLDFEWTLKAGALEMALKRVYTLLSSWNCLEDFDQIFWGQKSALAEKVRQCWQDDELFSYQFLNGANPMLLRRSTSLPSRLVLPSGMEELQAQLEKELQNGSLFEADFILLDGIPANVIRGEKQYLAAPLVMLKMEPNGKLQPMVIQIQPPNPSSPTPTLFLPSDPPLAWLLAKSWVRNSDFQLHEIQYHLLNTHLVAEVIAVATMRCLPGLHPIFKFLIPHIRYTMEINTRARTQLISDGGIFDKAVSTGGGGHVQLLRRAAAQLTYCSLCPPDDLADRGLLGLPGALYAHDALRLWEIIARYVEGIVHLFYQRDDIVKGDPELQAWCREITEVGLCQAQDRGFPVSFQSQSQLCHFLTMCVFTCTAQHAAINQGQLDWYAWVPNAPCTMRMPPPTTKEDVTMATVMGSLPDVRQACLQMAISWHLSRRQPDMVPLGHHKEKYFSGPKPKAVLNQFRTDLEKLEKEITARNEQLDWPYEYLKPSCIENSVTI
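Purified human 12hLO at 150 nM in 25 mM Hepes, 0.01% Triton X-100, pH 7.0, preincubated 15 min at room temperature with compound. Reaction started with 40 uM arachidonic acid, 30 min at room temperature. Hydroperoxide measured by Fe-xylenol orange, 573/405 nm absorbance ratio.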
The depositor's hits bear a star; ? = inconclusive; nt = no result shown; [ ] = another dose, or the depositor's remark. The call rests on the fitted dose curve; in most records, active means well fitted curve in the direction sought with a large enough effect; inconclusive means small, poorly fitted or top-dose-only effect, or another doubt; inactive means no such curve, though single readings can be large; an effect the other way counts as inactive or inconclusive. On the % scale 0 is the no-effect control and ±100 the full control effect; potency means the concentration at half of the fitted maximal effect.

SMILES | Gal4-VP16 FLuc | TDP1 cell CPT | ELG1 DNA repair | RORg inh | TDP1 cell noCPT | 12-LOX inh
CCOc1ccc(-c2nc3c(c(SCC(=O)N4CCCCC4)n2)Cc2ccccc2O3)cc1 | nt | -22.4% | nt | nt | -10.4% | -20.5%
COC(=O)[C@@]12C[C@@H](CC(=O)N3CCN(C(=O)C4CC4)CC3)C(=O)N(Cc3cccc4ccccc34)C1=CCC(C)(C)C2 | nt | ? | nt | nt | 20.6µM* | ?
CN(C)/C=N/C(=S)Nc1ccc(Cl)cc1Cl | 4.8%[10 µM] | 5.8% | ? | 12.6µM* | ? | ?
CCCCS(=O)(=O)c1oc(-c2ccc(F)cc2)nc1S(=O)(=O)c1ccc(C)cc1 | nt | 1.03µM* | nt | nt | 0.581µM* | 3.1%
Cc1ccc(C)c(CN2C(=O)c3ccccc3S(=O)c3ccc(C(=O)N4CCN(c5ccccn5)CC4)cc32)c1 (centres undefined) | -4.8% | ? | ? | 26.7% | 16.4µM* | 4.2%
O=C1C=CN2CCCCC2CC1 (centres undefined) | nt | 10.3µM* | ? | nt | 16.4µM* | ?
Cc1nccn1CC(O)Cn1c2ccccc2c2ccccc21 (centres undefined) | -7.7% | ? | ? | 43.8% | ? | 0.0%
CCNc1nc(NC(C)(C)C)nc(Oc2ccc(=O)n(-c3ccccc3)n2)n1 | -24.3% | 16.4µM* | ? | 9.9% | 20.6µM* | 17.9%
CC(=O)c1ccc(NC(=O)Cn2cc(S(=O)(=O)Cc3cccc(Cl)c3)c3ccccc32)cc1 | nt | 23.1µM* | nt | nt | 23.1µM* | -18.5%
CC(Sc1nn(-c2ccc(F)cc2)c(=S)s1)C(=O)c1c(N)n(C)c(=O)n(C)c1=O (centres undefined) | nt | ? | 3.2% | nt | 13µM* | -13.1%
Cc1cc(OCCCN2CCC(C(O)(c3ccccc3)c3ccccc3)CC2)ccc1Br | nt | 5.8µM* | nt | nt | 5.8µM* | ?
Cc1ccc(NC(=O)c2cc(-c3ccc(C)o3)nc3ccccc23)cc1 | -3.0% | ? | 1.2% | -6.4% | ? | 4.47µM*
O=C(O)CCNS(=O)(=O)c1cccc(Cl)c1 | nt | nt | nt | nt | nt | -5.3%
CC(C)C[C@H](NC(=O)c1nc[nH]c1C(=O)NC1CCNCC1)C(=O)OCc1ccccc1 | nt | -8.2% | ? | nt | -7.0% | 7.0%
Cc1cn2c(C(=O)c3ccccc3)c(-c3ccccc3)cc2cc1-c1ccccc1 | nt | nt | nt | nt | nt | -18.4%
CCc1nc2ccccc2c(C(=O)OCC(=O)Nc2ccc(NC(C)=O)cc2)c1C | nt | 13µM* | ? | nt | 20.6µM* | 103.8%
Cc1nc(C)c(CC(=O)NC2CC(c3cc(=O)[nH]cn3)C2)s1 (centres undefined) | nt | nt | nt | nt | nt | -0.4%
O=S(=O)(c1ccccc1)c1ncc(C(F)(F)F)cc1Cl | 15.8µM* | 4.11µM* | ? | 8.91µM* | 3.66µM* | ?
COc1cc(C2CC(=O)c3cnc(N4CCN(Cc5ccccc5)CC4)nc3C2)cc(OC)c1OC (centres undefined) | 4.2% | 7.31µM* | 3.26µM* | 2.6% | 7.31µM* | 6.5%
CC(C)COc1cccc(C(=O)Nc2ccc(N3CCOCC3)cc2N2CCOCC2)c1 | nt | ? | ? | nt | 13µM* | -20.4%
COc1cccc(Nc2nc3ccc(OC)cc3s2)c1 | ? | -23.6% | ? | 11.2µM* | ? | -12.0%
CCC(C)(C)C1CCc2c(sc(NC(=O)/C=C/c3ccccc3)c2C#N)C1 (centres undefined) | nt | nt | nt | nt | nt | 28.0%
CC(C)CC(=O)Nc1cccc(C(=O)Nc2ccc(C(=O)O)cc2)c1 | nt | nt | nt | nt | nt | 4.6%
CC(=O)N1CCCC(c2nc(-c3ccc4nc[nH]c4c3)no2)C1 (centres undefined) | nt | nt | nt | nt | nt | 9.9%
Clc1cccc(-c2cc3nc4c(c(N5CCN(c6cnccn6)CC5)n3n2)CCCC4)c1 | -7.0% | 23.1µM* | ? | -25.4% | ? | 0.0%
SMILES | Gal4-VP16 FLuc | TDP1 cell CPT | ELG1 DNA repair | RORg inh | TDP1 cell noCPT | 12-LOX inh
Cc1[nH]c2ccccc2c1C1(O)C(=O)N(Cc2ccccc2Cl)c2ccccc21 (centres undefined) | nt | 5.8µM* | nt | nt | 5.17µM* | -38.0%
CCN1CCN(CCCOc2ccccc2-c2ccccc2)CC1 | -17.5% | ? | 5.3% | 4.3% | ? | -60.1%
COc1ccc(N(Cc2ccccc2)C(=O)c2nc(S(C)(=O)=O)ncc2Cl)cc1 | nt | 0.731µM* | nt | nt | 0.461µM* | 4.0%
CC(C)C(=O)N1CCCC1(C)C(=O)N(C)Cc1cccc2ccccc12 (centres undefined) | nt | -22.7% | nt | nt | -22.1% | -41.2%
O=C(c1cnc(Cc2c[nH]c3ccccc23)c(I)c1)N1CCOCC1 | nt | nt | nt | nt | nt | 20µM*
CC1(C(=O)NCc2ccc(C(F)(F)F)cc2)CCN1Cc1c(F)cccc1F (centres undefined) | nt | 16.4µM* | nt | nt | ? | 0.6%
O=C(NCc1nnc2cc(-c3nc(C4CC4)no3)ccn12)c1ccccc1F | nt | nt | nt | nt | nt | 35.3%
CC(=O)Cc1nsc(NC(=O)c2ccccc2)n1 | 23.3% | -28.3% | ? | 7.4% | ? | 265.5%
CCOC(=O)N1CCN(C(=O)C2CCCN(S(=O)(=O)c3ccc(F)cc3)C2)CC1 (centres undefined) | -0.4% | ? | -0.7% | 22.0% | -20.9% | 6.3%
Cc1ccc(C(=O)c2c3ccc([N+](=O)[O-])cc3[n+]([O-])n2CCC(N)=O)cc1 | 0.5% | 5.8µM* | ? | -0.4% | 14.6µM* | ?
CC(NC(=O)NC(=O)c1cccc(Cl)c1)c1ccccc1 (centres undefined) | -9.3% | 13µM* | -6.2% | 25.1% | ? | 0.0%
